Reference: PubChem BioAssay
For some of these results: Measured potencies and affinities stand elsewhere. Active and inactive are the calls of the source.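 The calls were made as follows, unless noted: active = fluorescence ratio normalized to control raised more than 50% in primary screen plus both repeat runs; inactive = the rest.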

Legend:
[1] = system: TRPC4 beta (transient receptor potential cation channel C4), mouse; assay: TRPC4 cation channel opening, retest – cell-based, Fluo4 calcium, HEK293 TRPC4beta/mu-opioid, duplicates, 10 µM, confirmation (AID 2426); conditions: Fluo4 calcium fluorescence, at 10 µM; hits give high values;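 as to activation: percent rise of integrated ratio over buffer wells lacking compound which define 0%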
[2] = system: transient receptor potential cation channel C4 beta (TRPC4), mouse; assay: TRPC4 cation channel opening, second retest – cell-based, second round, Fluo4, HEK293 TRPC4beta/mu-opioid, 1 µM, confirmation (AID 2461;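 active = primary screen active and over 50% activation in each of two duplicate runs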;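 as to activation: 0% = wells without test compound as baseline of integrated fluorescence ratio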); conditions: Fluo4 calcium fluorescence, at 1 µM; hits give high values
[3] = system: TRPC4 (transient receptor potential cation channel C4 beta), mouse; assay: potentiation of DAMGO EC20 TRPC4 response – cell-based, second round, Fluo-4, HEK293 TRPC4beta/mu-opioid, 1 µM, confirmation (AID 2554;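 active = primary screen hit whose fluorescence ratio, in both repeats, exceeds the weak agonist control mean by 3 SD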); conditions: DAMGO EC20, Fluo-4 calcium flux, at 1 µM; hits give high values
[4] = system: TRPC4 beta (transient receptor potential cation channel C4), mouse; assay: potentiation of DAMGO EC20 TRPC4 response – cell-based, Fluo-4, HEK293 TRPC4beta/mu-opioid, confirmation (AID 2555;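 active = primary screen hit whose calcium fluorescence ratio, in both repeats, exceeds the weak agonist control mean by 3 SD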); conditions: DAMGO EC20, Fluo-4 calcium flux, at 10 µM; hits give high values
[5] = biological target: Short transient receptor potential channel 4 (Mus musculus) (UniProt Q9QUQ5); assay: blockers of DAMGO-evoked TRPC4 calcium flux – cell-based, Fluo4, HEK293 TRPC4beta/mu-opioid, confirmation (AID 2636;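 active = calcium signal cut by more than 3 SD below the full-agonist control yet still positive, in both repeats and the earlier primary screen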); conditions: at 10 µM; hits give high values
[6] = biological target: Short transient receptor potential channel 4 (Mus musculus) (UniProt Q9QUQ5); assay: blockers of DAMGO-evoked TRPC4 calcium flux – cell-based, second round, Fluo4, HEK293 TRPC4beta/mu-opioid, 1 µM, confirmation (AID 2637;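 active = calcium signal ratio cut to more than 3 SD under the fully stimulated control mean yet still positive, in both repeats and the primary screen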); conditions: at 1 µM; hits give high values
[7] = biological target: Short transient receptor potential channel 4 (Mus musculus) (UniProt Q9QUQ5); assay: potentiation of DAMGO-evoked TRPC4 calcium signal – cell-based, HEK293 TRPC4/mu-opioid, Fluo-4 calcium, EC20 DAMGO, dose response (AID 434941;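 active = earlier screen potentiator hit that boosts the TRPC4 ion channel at some dose, with a dose response; inactive = no potentiation, no dose response, or not a prior hit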;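 also: calcium entry triggered by an EC20 dose of DAMGO at the co-expressed mu-opioid receptor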)
[8] = biological target: Short transient receptor potential channel 4 (Mus musculus) (UniProt Q9QUQ5); assay: block of DAMGO-driven TRPC4 calcium entry – cell-based, HEK293 TRPC4/mu-opioid, Fluo-4 calcium, dose response (AID 434942;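 active = primary screen inhibitor hit that blocks the TRPC4 channel at some tested dose, yielding a dose curve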)
[9] = biological target: Short transient receptor potential channel 6 (Mus musculus) (UniProt Q61143); assay: TRPC6 blockade by TRPC4 inhibitor hits – cell-based, HEK293, membrane potential dye, duplicate, selectivity assay for TRPC4 inhibitor project, confirmation (AID 434948;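 active = active in primary screen and both duplicates, each dropping signal beyond three positive-control SD with fluorescence still positive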); conditions: HEK293 TRPC6, membrane potential dye fluorescence, at 10 µM, stimulated with maximal-effect acetylcholine; hits give high values
[10] = biological target: Short transient receptor potential channel 6 (Mus musculus) (UniProt Q61143); assay: TRPC6 opening by TRPC4 activator hits – cell-based, HEK293, membrane potential dye, duplicate, selectivity assay for TRPC4 activator project, confirmation (AID 434950;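 active = membrane potential signal rise above negative control mean plus 3 SD in both duplicates, also active in the earlier TRPC4 screen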;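 as to activation: 0% = buffer only wells and 100% = acetylcholine maximal-effect wells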); conditions: HEK293 TRPC6, membrane potential fluorescence, at 10 µM; activation: hits give high values; outcome: activation
[11] = biological target: Short transient receptor potential channel 6 (Mus musculus) (UniProt Q61143); assay: positive modulators of mouse TRPC6 channel – HEK293 cells, membrane potential dye, duplicate, selectivity assay for TRPC4 potentiator project, confirmation (AID 434952;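 active = compound raising the membrane signal above positive-control mean plus 3 SD in both repeats, and a primary screen hit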); conditions: HEK293 TRPC6, membrane potential dye fluorescence, at 10 µM, maximal acetylcholine added after compound; hits give high values
[12] = biological target: Short transient receptor potential channel 4 (Mus musculus) (UniProt Q9QUQ5); assay: calcium flux activators in TRPC4/5HT1a cells, counter-screen for TRPC4 activator project, cell-based, second counter screen, HEK293 TRPC4/5HT1a, Fluo-4 (AID 434977;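 active = calcium signal rise above buffer-control mean plus 5 SD in both duplicates, and also a hit in the primary screen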;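 as to activation: plate controls were assay buffer for no effect and maximal serotonin response for full effect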); conditions: Fluo-4 calcium flux, at 10 µM; hits give high values
[13] = serotonin-gated TRPC4 signal block – cell-based, second counter screen, HEK293 TRPC4/5HT1a, Fluo-4, counter-screen for TRPC4 inhibitor project, confirmation (AID 434978;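 active = primary screen active whose calcium signal fell more than 3 SD beyond the full-serotonin control mean in both duplicate plates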;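 also: serotonin given first at submaximal then at maximal dose after compound preincubation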); conditions: Fluo-4 calcium flux, at 10 µM, serotonin added to trigger calcium flux; hits give high values
[14] = system: TRPC4 (mouse), co-expressed with 5HT1a in HEK293; assay: enhancement of serotonin-evoked TRPC4 response – cell-based, second counter screen, HEK293 TRPC4/5HT1a, Fluo-4, counter-screen for TRPC4 potentiator project, confirmation (AID 434979;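 active = signal rise over 3 SD above mean of control wells given weak agonist, in both repeats and first screen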); conditions: Fluo-4 calcium flux, at 10 µM, serotonin added at its EC20 dose; hits give high values
[15] = nonspecific calcium rise without TRPC4 – cell-based, HEK293 mu-opioid receptor line, counter-screen for TRPC4 activator project, confirmation (AID 449723;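 active = hit in primary screen, with calcium signal over 5 SD above buffer well mean in both duplicates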;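 also: counter screen cells carry the mu-opioid receptor alone and lack TRPC4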); conditions: HEK293 mu-opioid cells, Fluo-4 calcium fluorescence, at 10 µM; hits give high values
[16] = nonspecific potentiation of DAMGO calcium response – cell-based, HEK293 mu-opioid receptor line, counter-screen for TRPC4 allosteric potentiator project, confirmation (AID 449724;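 active = calcium signal rise more than 3 SD above the low-dose agonist control mean, in both duplicate plates and the primary screen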); conditions: HEK293 mu-opioid receptor cells, Fluo-4 calcium flux, at 10 µM, compound added before EC20 DAMGO stimulus; hits give high values

Chain of Short transient receptor potential channel 6 (Mus musculus) (Q61143 whole entry, looked up): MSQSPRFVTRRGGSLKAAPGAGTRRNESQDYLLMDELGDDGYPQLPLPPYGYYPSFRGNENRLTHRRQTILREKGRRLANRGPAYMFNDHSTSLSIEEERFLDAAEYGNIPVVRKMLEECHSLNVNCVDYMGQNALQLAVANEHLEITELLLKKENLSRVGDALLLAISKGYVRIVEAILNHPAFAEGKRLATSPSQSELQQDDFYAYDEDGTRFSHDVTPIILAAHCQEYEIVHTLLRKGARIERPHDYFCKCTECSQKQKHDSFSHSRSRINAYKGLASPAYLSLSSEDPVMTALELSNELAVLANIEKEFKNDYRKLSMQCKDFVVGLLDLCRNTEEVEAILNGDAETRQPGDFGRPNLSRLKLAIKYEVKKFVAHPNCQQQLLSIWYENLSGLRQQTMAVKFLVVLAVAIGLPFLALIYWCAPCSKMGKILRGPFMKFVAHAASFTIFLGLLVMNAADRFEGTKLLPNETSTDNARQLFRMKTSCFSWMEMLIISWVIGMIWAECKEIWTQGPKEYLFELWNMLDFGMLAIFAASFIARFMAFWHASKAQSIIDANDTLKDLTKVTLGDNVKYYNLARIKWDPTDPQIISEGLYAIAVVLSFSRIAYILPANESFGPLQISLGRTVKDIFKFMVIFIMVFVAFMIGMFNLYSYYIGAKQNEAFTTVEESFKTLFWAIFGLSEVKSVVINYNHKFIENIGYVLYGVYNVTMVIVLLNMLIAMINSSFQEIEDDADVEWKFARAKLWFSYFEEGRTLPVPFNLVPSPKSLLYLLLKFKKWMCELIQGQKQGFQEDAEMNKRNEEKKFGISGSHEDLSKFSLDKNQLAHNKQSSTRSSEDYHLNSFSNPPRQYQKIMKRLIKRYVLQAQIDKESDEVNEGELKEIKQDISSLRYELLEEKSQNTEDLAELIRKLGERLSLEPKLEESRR
Chain of Short transient receptor potential channel 4 (Mus musculus) (Q9QUQ5 whole entry, looked up): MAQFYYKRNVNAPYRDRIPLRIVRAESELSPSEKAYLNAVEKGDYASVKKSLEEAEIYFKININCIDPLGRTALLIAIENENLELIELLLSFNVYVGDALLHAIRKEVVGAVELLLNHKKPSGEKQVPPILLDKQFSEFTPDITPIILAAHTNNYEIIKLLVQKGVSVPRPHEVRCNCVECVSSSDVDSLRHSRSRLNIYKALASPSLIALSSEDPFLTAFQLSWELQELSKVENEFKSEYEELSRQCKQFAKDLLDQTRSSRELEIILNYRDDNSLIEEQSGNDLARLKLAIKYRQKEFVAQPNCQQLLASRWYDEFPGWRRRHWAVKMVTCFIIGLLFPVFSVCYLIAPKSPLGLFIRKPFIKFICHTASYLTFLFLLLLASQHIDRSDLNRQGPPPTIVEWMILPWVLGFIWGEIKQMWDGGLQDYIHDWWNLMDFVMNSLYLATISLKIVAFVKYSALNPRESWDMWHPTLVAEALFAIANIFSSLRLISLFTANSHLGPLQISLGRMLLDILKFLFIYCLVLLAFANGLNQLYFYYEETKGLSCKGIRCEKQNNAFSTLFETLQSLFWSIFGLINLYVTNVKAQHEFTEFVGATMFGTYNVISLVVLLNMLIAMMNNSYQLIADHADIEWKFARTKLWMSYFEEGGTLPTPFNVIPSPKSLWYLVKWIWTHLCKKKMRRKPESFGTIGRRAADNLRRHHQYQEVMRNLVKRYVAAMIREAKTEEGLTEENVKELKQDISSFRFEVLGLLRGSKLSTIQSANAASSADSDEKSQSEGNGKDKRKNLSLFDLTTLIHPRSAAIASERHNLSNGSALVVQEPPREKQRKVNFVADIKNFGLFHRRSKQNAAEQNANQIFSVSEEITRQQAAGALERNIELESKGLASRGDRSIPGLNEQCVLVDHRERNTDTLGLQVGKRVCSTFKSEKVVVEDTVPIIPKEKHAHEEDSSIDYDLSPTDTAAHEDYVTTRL

CN1CCC(=O)N([C@H](CSc2ccc(Br)cc2)Cc2ccccc2)CC1
inactive: outcome [1] | outcome [2] | outcome [3] | outcome [4] | outcome [5] | outcome [6] | outcome [7] | outcome [8] | outcome [9] | outcome [11] | outcome [12] | outcome [13] | outcome [14] | outcome [15] | outcome [16]
active: activation [10] 33%

O=C(NCCNC1CCC(c2ccccc2)CC1)c1cccs1 (stereo unspecified)
inactive: outcome [3] | outcome [4] | outcome [5] | outcome [6] | outcome [7] | outcome [8] | outcome [9] | outcome [11] | outcome [13] | outcome [14] | outcome [15] | outcome [16]
active: activation [1] 169% | activation [2] 95% | activation [10] 66% | activation [12] 103%

COc1cc2ccccc2cc1C(=O)NCC(c1cccs1)N(C)C (stereo unspecified)
inactive: outcome [2] | outcome [3] | outcome [4] | outcome [5] | outcome [6] | outcome [7] | outcome [8] | outcome [9] | outcome [11] | outcome [12] | outcome [13] | outcome [14] | outcome [15] | outcome [16]
active: activation [1] 164% | activation [10] 59.5%

COC(=O)c1ccc(N2CCN(C)CC2)c(NC(=O)c2ccc(Br)o2)c1
inactive: outcome [2] | outcome [3] | outcome [4] | outcome [5] | outcome [6] | outcome [7] | outcome [8] | outcome [9] | outcome [10] | outcome [11] | outcome [13] | outcome [14] | outcome [15] | outcome [16]
active: activation [1] 148% | activation [12] 13.3%

CC1(C(=O)NC(=S)NNC(=O)c2ccncc2)CCCCC1
active: activation [1] 197% | activation [12] 101%
inactive: outcome [2] | outcome [3] | outcome [4] | outcome [5] | outcome [6] | outcome [7] | outcome [8] | outcome [9] | outcome [10] | outcome [11] | outcome [13] | outcome [14] | outcome [15] | outcome [16]

O=C(NC(=S)NNC(=O)c1ccccc1[N+](=O)[O-])c1ccc(Br)cc1
active: activation [1] 141% | activation [10] 29% | activation [15] 15.6%
inactive: outcome [2] | outcome [3] | outcome [4] | outcome [5] | outcome [6] | outcome [7] | outcome [8] | outcome [9] | outcome [11] | outcome [12] | outcome [13] | outcome [14] | outcome [16]

CN(C)C(CNC(=O)NC1CCCCC1)c1cccnc1 (stereo unspecified)
inactive: outcome [3] | outcome [4] | outcome [5] | outcome [6] | outcome [7] | outcome [8] | outcome [9] | outcome [11] | outcome [12] | outcome [13] | outcome [14] | outcome [15] | outcome [16]
active: activation [1] 79% | activation [2] 98% | activation [10] 29.5%

CN1CCN(Cc2nc3c(c(=O)[nH]c(=O)n3C)n2Cc2c(F)cccc2Cl)CC1
active: activation [1] 135% | activation [2] 80% | potentiation [3] 11% | activation [10] 30% | activation [12] 17.9% | potentiation [14] 36.3%
inactive: outcome [4] | outcome [5] | outcome [6] | outcome [7] | outcome [8] | outcome [9] | outcome [11] | outcome [13] | outcome [15] | outcome [16]

CCOc1ccc(CN2CCNC(=O)C2CC(=O)NCCc2ccccn2)cc1 (stereo unspecified)
active: activation [1] 145% | activation [12] 49%
inactive: outcome [2] | outcome [3] | outcome [4] | outcome [5] | outcome [6] | outcome [7] | outcome [8] | outcome [9] | outcome [10] | outcome [11] | outcome [13] | outcome [14] | outcome [15] | outcome [16]

O=C1c2ccccc2S(=O)(=O)c2cc(C(=O)N(c3ccccn3)c3ccccn3)ccc21
inactive: outcome [2] | outcome [3] | outcome [4] | outcome [5] | outcome [6] | outcome [7] | outcome [8] | outcome [9] | outcome [10] | outcome [11] | outcome [13] | outcome [14] | outcome [16]
active: activation [1] 107% | activation [12] 99.8% | activation [15] 25.6%

CC(Nc1nc(N2CCNCC2)nc2ccccc12)c1ccccc1 (stereo unspecified)
inactive: outcome [1] | outcome [2] | outcome [3] | outcome [4] | outcome [5] | outcome [6] | outcome [7] | outcome [8] | outcome [9] | outcome [10] | outcome [11] | outcome [13] | outcome [14] | outcome [15] | outcome [16]
active: activation [12] 16.7%

COC(=O)c1ccc(N2CCN(C)CC2)c(NC(=O)c2cccs2)c1
inactive: outcome [2] | outcome [3] | outcome [4] | outcome [5] | outcome [6] | outcome [7] | outcome [8] | outcome [9] | outcome [10] | outcome [11] | outcome [13] | outcome [14] | outcome [16]
active: activation [1] 138% | activation [12] 52.7% | activation [15] 15.6%

CCCc1c(O)nc(SCCN(CC)CC)[nH]c1=O
inactive: outcome [3] | outcome [4] | outcome [5] | outcome [6] | outcome [7] | outcome [8] | outcome [9] | outcome [10] | outcome [11] | outcome [13] | outcome [14] | outcome [15] | outcome [16]
active: activation [1] 179% | activation [2] 82% | activation [12] 51.5%

CC(C)(C)C(=O)/C=c1\s/c(=C\c2ccc(-c3ccc([N+](=O)[O-])cc3)o2)c(=O)n1CC(=O)NC(N)=O
inactive: outcome [2] | outcome [3] | outcome [5] | outcome [6] | outcome [7] | outcome [8] | outcome [9] | outcome [13]
active: activation [1] 63% | potentiation [4] 36% | activation [10] 534% | potentiation, percent of control [11] 436% | activation [12] 30% | potentiation [14] 14% | activation [15] 68.5% | activation [16] 1220%

CC(=O)NC(CC(=O)NCC(c1ccco1)N(C)C)c1ccccc1 (stereo unspecified)
inactive: outcome [3] | outcome [4] | outcome [5] | outcome [6] | outcome [7] | outcome [8] | outcome [9] | outcome [10] | outcome [11] | outcome [12] | outcome [13] | outcome [14] | outcome [15] | outcome [16]
active: activation [1] 98% | activation [2] 78%

CN(C)CCNC(=O)c1c(NC(=O)c2ccccc2)sc2c1CCCC2
inactive: outcome [2] | outcome [3] | outcome [4] | outcome [5] | outcome [6] | outcome [7] | outcome [8] | outcome [9] | outcome [10] | outcome [11] | outcome [12] | outcome [13] | outcome [14] | outcome [15] | outcome [16]
active: activation [1] 161%
